According to PubChem BioAssay (NCATS):
Activity calls are given as the source filed them. Calls come from the whole dose curve; as a rule, active = well fitted inhibition curve with a large enough effect; inconclusive = small, poorly fitted or top-dose-only effect; inactive = flat fitted curve, though single readings scatter.

Molecular target: DNA polymerase III PolC-type (Bacillus subtilis (strain 168)) (UniProt P13267)
Assay: qHTS Validation Assay for the Inhibitors of DNA Replication in Gram-Positive Bacteria (AID 485295);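 note: reconstituted holoenzyme with PolC plus beta clamp SSB and primase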
Conditions: Gram-positive bacterial DNA replication assay; series mostly up to 57.1 µM
Experimental: B Subtilis DNA polymerase III holoenzyme complex was assayed for DNA production by fluorescent detection of the double-stranded DNA product with PicoGreen dye. The holoenzyme complex was reconstituted from the following purified protein components: DNA Polymerase III, beta subunit processivity factor, SSB single-stranded DNA binding protein, and Primase. Single-stranded, circular M13Gori was used as a substrate with dNTPs and NTPs also supplied to the substrate reagent. Compounds from the NCGC collection were incubated with the holoenzyme mixture for […] at room temperature to allow binding to occur, and then the reaction was started by the addition of substrate. After 30 min incubation at room temperature, PicoGreen solution containing EDTA was added to stop the reaction and to visualize the double-stranded DNA produced. Reaction progress was measured in a ViewLux CCD imager in fluorescence intensity mode by using 480 nm excitation and 540 nm emission filter set.
1. Thaw screening compounds.
2. Label assay plates. Prepare pipette tips, reagent reservoirs, buffers and controls.
1. Thaw Enzymes, DNA template, Nucleotides and PicoGreen dye concentrate. Thawed enzymes are stable on ice for ~1
week. Other thawed components are stable indefinitely.
2. Prepare sufficient quantities of Enzyme, Substrate and PicoGreen Quench mixes (according to Table II). For the number of
compound plates being screened.
3. Ensure that the tip wash station reservoirs have clean water and turn on recirculating chiller so that the chilled deck position
1. Load 2 uL of EDTA controls (250 mM, Background, 100 % inhibition) and 2 uL of DMSO controls (Negative control, 0%
inhibition) in the screening plates (flat-bottomed black 384-well polypropylene, Greiner Bio-one).
2. Place Enzyme mix reservoir on the chiller position of the liquid handler deck. Make sure that chiller will maintain
temperature of Enzyme mix at 4degC. Substrate mix and PicoGreen Quench can be stored at room temp.
3. Program liquid handling robotics to dispense 18 uL of Enzyme mix into assay plates. Wash tips.
4. Aspirate and dispense 2 uL of compound from compound plates, mix and Incubate at room temperature for 10 minutes.
5. Aspirate 5 ul of Substrate mix, dispense into assay plates and mix by pipetting. Wash tips.
6. Incubate at room temperature (21 +/- 1 deg C) for 20 minutes.
7. Quench reactions by addition of 25 uL PicoGreen Quench mix and mix by pipetting (using HTS robotics or bulk reagent
dispenser such as a Multidrop or uFill). Keep plates in the dark or stacked until ready to read fluorescence.
8. Read fluorescence intensity of plates on plate reader using "Fluorescein (Ex 485 nm/ Em 535 nm, 0.1s)" setting.

DNA polymerase III PolC-type (Bacillus subtilis (strain 168)), sequence (P13267 whole entry, looked up): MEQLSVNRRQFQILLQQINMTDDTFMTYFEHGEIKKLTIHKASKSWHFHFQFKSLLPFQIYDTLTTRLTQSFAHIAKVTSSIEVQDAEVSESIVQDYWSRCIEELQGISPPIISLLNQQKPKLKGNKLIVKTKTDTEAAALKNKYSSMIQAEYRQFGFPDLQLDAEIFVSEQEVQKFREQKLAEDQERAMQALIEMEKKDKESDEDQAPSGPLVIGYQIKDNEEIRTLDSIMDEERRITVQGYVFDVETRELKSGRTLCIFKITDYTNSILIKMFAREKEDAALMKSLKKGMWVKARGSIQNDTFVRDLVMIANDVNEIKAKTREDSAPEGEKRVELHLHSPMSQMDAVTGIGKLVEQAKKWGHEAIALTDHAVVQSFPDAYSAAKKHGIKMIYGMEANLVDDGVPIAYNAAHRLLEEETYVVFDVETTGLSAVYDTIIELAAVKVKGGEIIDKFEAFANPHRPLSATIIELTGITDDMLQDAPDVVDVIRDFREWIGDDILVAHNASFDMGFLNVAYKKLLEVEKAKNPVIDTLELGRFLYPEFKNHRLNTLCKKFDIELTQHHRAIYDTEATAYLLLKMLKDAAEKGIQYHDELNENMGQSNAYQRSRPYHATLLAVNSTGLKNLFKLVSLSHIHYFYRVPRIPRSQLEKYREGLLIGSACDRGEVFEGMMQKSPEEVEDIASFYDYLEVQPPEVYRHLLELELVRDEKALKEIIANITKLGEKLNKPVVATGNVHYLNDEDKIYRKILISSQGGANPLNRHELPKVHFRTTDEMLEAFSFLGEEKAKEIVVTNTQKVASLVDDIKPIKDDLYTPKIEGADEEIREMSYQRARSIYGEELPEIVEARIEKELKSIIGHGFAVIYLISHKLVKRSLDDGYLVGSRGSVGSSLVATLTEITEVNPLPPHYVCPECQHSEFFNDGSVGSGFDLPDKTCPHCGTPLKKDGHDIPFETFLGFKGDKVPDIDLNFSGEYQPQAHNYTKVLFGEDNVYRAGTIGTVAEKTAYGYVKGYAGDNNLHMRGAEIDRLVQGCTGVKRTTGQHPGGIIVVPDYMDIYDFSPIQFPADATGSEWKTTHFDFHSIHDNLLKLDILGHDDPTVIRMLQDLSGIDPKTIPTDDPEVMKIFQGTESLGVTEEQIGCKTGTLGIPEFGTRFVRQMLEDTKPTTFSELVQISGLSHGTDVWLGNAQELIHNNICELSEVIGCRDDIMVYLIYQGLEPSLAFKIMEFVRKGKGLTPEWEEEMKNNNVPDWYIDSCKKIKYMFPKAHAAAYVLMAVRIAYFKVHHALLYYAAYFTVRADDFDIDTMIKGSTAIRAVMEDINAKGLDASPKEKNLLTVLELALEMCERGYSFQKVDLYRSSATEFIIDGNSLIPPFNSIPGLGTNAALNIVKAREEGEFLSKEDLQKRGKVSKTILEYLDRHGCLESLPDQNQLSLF

Row | Structure (SMILES) | outcome
1 | NC(N)=Nc1nc(CSCC/C(N)=N/S(N)(=O)=O)cs1 | inactive
2 | CC(=O)N[C@@H](CS)C(=O)O | inactive
3 | O=C1NC(=O)C(c2ccccc2)(c2ccccc2)N1 | inactive
4 | COc1cccc(-c2cc(=O)c3ccccc3o2)c1N | inactive
5 | CCCCC1C(=O)N(c2ccccc2)N(c2ccccc2)C1=O | inactive
6 | CC(=O)c1ccc(S(=O)(=O)NC(=O)NC2CCCCC2)cc1 | inactive
7 | CC1=C(/C=C/C(C)=C/C=C/C(C)=C/C(=O)Nc2ccc(O)cc2)C(C)(C)CCC1 | inactive
8 | O=c1cc(-c2ccc(O)cc2)oc2cc(O)cc(O)c12 | inactive
9 | CCN(CC)CCNC(=O)c1ccc(N)cc1 | inactive
10 | C[N+](C)(C)CCCCCC[N+](C)(C)C | inactive
11 | CC(=O)CCCCn1c(=O)c2c(ncn2C)n(C)c1=O | inactive
12 | CCCNC(=O)NS(=O)(=O)c1ccc(Cl)cc1 | inactive
13 | CCn1cc(C(=O)O)c(=O)c2ccc(C)nc21 | inactive
14 | COc1ccccc1N1CCN(CCCNc2cc(=O)n(C)c(=O)n2C)CC1 | inactive
15 | COC(=O)[C@@H]1[C@H]2C[C@H]3c4[nH]c5ccccc5c4CCN3C[C@@H]2CC[C@@H]1O | inactive
16 | CC(C)(C)c1ccc(C(O)CCCN2CCC(C(O)(c3ccccc3)c3ccccc3)CC2)cc1 (stereo not given) | inactive
17 | COc1ccc(Cc2nccc3cc(OC)c(OC)cc23)cc1OC | inactive
18 | CC(C)OC(=O)C(C)(C)Oc1ccc(C(=O)c2ccc(Cl)cc2)cc1 | inactive

Row | Structure (SMILES) | outcome
19 | O=C1NCC2(CCN(CCc3ccccc3)CC2)O1 | inactive
20 | Cc1cccc(C)c1OCC(C)N (stereo not given) | inactive
21 | CCN1CCC[C@H]1CNC(=O)c1cc(S(N)(=O)=O)ccc1OC | inactive
22 | O=c1c(-c2ccc(O)cc2)coc2cc(O)ccc12 | inactive
23 | CN(C)CCC(c1ccccc1)c1ccccn1 (stereo not given) | inactive
24 | CCN(CC)C(=O)c1ccc(O)c(OC)c1 | inactive
25 | CC1(C)CCC2=C(O1)c1ccccc1C(=O)C2=O | inactive
26 | CCN(CC)CCOC(=O)c1ccc(N)cc1 | inactive
27 | Clc1ccc(Cn2c(CN3CCCC3)nc3ccccc32)cc1 | inactive
28 | Clc1ccc(C(c2ccc(Cl)cc2)n2cc[n+](CC(OCc3ccc(Cl)cc3Cl)c3ccc(Cl)cc3Cl)c2)cc1 (stereo not given) | inactive
29 | NCCS | inactive
30 | O=C(NCCN1CCOCC1)c1ccc(Cl)cc1 | inactive
31 | C[N+](C)(C)CC(=O)O | inactive
32 | CCCCCN(C)CCC(O)(P(=O)(O)O)P(=O)(O)O | inactive
33 | CC(=O)O[C@]1(C(C)=O)CC[C@H]2[C@@H]3C=C(Cl)C4=CC(=O)[C@@H]5C[C@@H]5[C@]4(C)[C@H]3CC[C@@]21C | inactive
34 | CC(C)NCC(O)COc1cccc2[nH]ccc12 (stereo not given) | inactive
35 | O=C(O)CCc1nc(-c2ccccc2)c(-c2ccccc2)o1 | inactive
